# In the supplement of paper PMC6411743:
# ± gives the standard deviation of the averaged measurements. The full data set covers some 6,500 targets. This sample favours those with the largest changes.
# Compound: Nc1ncnc2c1ncn2[C@@H]1O[C@H](COP(=O)(O)OP(=O)(O)OP(=O)(O)O)[C@@H](O)[C@H]1O [adenosine triphosphate]
# Experiment: NP40-soluble protein abundance relative to vehicle (solubility fold change) (ratio); higher = more soluble protein in presence of ATP
# In short: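 Eight concentrations, 0.1 to 10 mM, were tested on Jurkat crude lysate for 10 min at room temperature and then 3 min at 37 °C, in three independent experiments. The lysate was solubilised with 0.8% NP40 and benzonase, ultracentrifuged, and the supernatant TMT-labelled for LC-MS/MS. Each value is the fold change against the detergent-processed vehicle in its own replicate, from vsn-normalised intensities.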
# UniProt Q8TDY2, sequence (Q8TDY2 whole entry): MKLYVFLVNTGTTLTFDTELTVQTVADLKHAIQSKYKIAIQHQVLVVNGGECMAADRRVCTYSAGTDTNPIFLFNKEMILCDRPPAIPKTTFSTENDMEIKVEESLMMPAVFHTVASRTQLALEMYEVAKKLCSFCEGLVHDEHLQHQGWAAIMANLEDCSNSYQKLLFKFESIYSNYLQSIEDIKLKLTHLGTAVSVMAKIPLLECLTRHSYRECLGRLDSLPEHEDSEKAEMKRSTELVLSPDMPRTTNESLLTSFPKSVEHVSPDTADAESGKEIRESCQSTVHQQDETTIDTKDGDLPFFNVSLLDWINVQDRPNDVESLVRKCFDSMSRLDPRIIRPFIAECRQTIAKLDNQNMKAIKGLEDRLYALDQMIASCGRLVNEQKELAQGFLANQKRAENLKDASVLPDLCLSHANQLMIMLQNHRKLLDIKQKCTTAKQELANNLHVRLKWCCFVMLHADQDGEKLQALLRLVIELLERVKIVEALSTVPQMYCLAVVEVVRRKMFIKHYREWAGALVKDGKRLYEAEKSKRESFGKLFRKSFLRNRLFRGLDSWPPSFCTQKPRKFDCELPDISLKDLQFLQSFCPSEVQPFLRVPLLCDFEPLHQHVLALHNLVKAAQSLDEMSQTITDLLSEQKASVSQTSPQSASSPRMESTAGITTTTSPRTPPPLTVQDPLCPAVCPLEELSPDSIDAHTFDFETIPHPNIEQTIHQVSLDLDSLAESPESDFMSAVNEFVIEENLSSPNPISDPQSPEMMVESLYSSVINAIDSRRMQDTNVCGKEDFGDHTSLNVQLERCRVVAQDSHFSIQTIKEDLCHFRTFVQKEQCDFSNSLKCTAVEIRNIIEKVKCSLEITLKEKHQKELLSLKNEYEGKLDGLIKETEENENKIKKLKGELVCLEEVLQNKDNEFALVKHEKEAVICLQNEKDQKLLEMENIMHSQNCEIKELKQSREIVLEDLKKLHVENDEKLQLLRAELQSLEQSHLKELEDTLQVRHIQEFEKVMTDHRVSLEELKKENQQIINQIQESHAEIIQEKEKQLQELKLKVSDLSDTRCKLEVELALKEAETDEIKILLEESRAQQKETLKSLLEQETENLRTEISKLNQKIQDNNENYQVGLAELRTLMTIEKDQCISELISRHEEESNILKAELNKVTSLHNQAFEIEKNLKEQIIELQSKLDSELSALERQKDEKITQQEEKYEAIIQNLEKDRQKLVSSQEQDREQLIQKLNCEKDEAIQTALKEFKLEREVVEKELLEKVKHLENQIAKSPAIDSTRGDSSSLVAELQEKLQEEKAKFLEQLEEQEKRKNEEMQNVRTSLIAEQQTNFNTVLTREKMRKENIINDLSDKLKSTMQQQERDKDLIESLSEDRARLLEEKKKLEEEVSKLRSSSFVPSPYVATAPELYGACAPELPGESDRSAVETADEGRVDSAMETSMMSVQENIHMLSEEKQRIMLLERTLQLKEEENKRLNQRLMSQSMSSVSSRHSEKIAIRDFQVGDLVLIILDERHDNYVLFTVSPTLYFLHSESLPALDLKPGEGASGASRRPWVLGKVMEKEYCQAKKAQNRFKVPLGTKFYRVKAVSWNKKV
# UniProt Q86UT6, sequence (Q86UT6 whole entry): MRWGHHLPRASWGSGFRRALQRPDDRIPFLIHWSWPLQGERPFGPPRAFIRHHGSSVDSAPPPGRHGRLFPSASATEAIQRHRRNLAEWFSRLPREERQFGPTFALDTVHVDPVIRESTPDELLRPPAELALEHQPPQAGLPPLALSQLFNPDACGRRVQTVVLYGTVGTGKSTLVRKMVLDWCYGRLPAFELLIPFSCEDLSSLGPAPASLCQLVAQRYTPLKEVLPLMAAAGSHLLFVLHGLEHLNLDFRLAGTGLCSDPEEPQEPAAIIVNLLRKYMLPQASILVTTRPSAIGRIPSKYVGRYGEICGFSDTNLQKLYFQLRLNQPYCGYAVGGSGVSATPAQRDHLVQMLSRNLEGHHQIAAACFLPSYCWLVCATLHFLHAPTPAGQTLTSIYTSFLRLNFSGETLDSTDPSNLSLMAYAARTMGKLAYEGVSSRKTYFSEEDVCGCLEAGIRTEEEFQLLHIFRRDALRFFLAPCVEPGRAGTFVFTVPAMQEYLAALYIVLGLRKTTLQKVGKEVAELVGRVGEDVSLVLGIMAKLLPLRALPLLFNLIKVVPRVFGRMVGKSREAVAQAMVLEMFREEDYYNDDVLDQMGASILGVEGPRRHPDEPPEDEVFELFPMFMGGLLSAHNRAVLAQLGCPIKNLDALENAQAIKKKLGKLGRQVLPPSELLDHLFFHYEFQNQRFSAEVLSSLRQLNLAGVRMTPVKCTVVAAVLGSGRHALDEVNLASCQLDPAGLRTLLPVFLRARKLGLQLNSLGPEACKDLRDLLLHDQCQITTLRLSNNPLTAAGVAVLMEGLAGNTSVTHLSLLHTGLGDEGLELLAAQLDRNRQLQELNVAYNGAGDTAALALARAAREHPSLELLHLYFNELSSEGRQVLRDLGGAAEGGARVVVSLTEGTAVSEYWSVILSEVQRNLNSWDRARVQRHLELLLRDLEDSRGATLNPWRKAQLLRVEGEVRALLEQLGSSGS
# UniProt Q13247, sequence (Q13247 whole entry, looked up): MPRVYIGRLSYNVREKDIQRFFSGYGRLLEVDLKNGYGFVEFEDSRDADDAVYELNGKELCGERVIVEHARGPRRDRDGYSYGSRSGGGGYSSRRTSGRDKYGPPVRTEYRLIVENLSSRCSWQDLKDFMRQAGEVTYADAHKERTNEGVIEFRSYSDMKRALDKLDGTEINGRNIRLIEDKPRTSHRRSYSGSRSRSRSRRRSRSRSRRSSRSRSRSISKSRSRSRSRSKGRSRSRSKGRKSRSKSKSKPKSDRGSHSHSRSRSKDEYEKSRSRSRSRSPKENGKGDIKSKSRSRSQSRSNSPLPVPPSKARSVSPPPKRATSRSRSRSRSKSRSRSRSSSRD
# UniProt Q86Y01, sequence (Q86Y01 whole entry): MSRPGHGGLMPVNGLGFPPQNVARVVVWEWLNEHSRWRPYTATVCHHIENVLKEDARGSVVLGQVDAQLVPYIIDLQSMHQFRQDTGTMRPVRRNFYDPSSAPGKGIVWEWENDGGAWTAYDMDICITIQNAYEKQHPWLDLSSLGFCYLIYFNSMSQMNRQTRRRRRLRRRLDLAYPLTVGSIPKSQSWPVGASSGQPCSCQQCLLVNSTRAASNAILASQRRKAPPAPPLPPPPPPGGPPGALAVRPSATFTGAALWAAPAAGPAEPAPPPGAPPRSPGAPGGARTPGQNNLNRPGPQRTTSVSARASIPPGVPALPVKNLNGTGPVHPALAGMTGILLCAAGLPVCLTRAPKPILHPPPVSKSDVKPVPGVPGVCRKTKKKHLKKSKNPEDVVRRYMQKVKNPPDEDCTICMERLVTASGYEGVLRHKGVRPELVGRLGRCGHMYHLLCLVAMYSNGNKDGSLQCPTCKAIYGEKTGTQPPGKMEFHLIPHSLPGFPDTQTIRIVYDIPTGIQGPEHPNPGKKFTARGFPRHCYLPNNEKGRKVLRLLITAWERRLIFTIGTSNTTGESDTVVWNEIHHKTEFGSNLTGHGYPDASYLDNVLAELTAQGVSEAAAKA
# UniProt Q8IUH5, sequence (Q8IUH5 whole entry): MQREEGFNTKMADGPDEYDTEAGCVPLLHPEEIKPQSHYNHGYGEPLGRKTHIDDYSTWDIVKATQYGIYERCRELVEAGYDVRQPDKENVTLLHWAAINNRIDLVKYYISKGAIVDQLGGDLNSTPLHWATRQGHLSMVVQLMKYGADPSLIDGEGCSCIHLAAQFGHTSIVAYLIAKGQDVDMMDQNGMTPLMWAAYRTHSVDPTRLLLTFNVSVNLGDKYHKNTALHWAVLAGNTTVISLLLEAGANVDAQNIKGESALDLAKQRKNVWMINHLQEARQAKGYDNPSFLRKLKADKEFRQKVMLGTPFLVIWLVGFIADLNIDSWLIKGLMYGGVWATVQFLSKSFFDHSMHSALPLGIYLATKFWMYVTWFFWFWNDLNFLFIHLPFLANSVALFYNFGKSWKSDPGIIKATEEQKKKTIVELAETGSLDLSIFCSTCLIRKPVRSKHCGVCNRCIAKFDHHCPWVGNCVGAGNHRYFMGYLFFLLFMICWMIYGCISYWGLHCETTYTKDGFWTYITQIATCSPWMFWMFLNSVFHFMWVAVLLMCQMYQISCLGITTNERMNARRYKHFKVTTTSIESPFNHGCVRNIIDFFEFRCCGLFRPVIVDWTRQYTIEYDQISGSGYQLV
# UniProt Q16611, sequence (Q16611 whole entry): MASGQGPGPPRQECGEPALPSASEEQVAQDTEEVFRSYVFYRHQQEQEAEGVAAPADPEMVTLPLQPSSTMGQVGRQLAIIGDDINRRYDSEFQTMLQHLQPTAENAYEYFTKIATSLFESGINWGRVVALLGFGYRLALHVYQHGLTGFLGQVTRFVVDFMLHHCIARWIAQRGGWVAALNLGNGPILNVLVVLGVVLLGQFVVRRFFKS
# UniProt Q86U90, sequence (Q86U90 whole entry): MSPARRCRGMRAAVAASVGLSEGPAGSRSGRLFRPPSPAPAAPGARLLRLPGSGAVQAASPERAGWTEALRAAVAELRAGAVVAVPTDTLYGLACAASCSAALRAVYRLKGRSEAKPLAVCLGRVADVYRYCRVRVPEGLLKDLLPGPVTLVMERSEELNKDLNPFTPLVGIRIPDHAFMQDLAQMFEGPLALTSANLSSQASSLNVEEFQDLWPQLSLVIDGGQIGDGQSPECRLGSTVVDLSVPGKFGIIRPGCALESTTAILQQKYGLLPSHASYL
# UniProt Q8TAD8, sequence (Q8TAD8 whole entry): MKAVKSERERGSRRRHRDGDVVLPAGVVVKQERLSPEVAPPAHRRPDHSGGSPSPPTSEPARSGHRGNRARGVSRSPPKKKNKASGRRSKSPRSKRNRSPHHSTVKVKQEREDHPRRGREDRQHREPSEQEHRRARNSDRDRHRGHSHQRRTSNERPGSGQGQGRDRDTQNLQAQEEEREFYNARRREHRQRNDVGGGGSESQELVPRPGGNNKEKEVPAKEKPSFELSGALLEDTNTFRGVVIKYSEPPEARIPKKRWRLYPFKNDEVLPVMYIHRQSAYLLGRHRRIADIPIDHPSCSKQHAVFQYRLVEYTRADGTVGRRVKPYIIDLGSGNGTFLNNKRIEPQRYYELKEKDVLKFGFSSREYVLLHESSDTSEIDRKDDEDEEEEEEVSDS
Target,NP40-soluble protein abundance (concentration: 1mM),NP40-soluble protein abundance (concentration: 2mM),NP40-soluble protein abundance (concentration: 4mM),NP40-soluble protein abundance (concentration: 6mM),NP40-soluble protein abundance (concentration: 8mM),NP40-soluble protein abundance (concentration: 10mM)
DDX60 (UniProt Q8IY21),1.2 ± 0.078,1.27 ± 0.093,1.66 ± 0.11,1.73 ± 0.15,1.9 ± 0.16,1.95 ± 0.11
UniProt Q86Y01,0.964 ± 0.033,1.05 ± 0.022,1.12 ± 0.065,1.05 ± 0.088,1.09 ± 0.012,1.15 ± 0.1
FADD (UniProt Q13158),1.1 ± 0.14,1.05 ± 0.05,1.06 ± 0.11,1.05 ± 0.046,1.06 ± 0.13,0.969 ± 0.11
LYPLAL1 (UniProt Q5VWZ2),0.942 ± 0.077,0.936 ± 0.066,0.892 ± 0.048,0.879 ± 0.12,0.883 ± 0.03,0.904 ± 0.057
UniProt Q32P28|Q32P28-3|Q32P28-4,1.13 ± 0.023,1.15 ± 0.025,1.2 ± 0.077,1.19 ± 0.043,1.22 ± 0.051,1.198 ± 0.0094
UniProt Q6IN85,1.03 ± 0.066,0.979 ± 0.042,0.946 ± 0.041,0.991 ± 0.048,0.956 ± 0.047,0.935 ± 0.08
URB2 (UniProt Q14146),1.21 ± 0.1,1.36 ± 0.15,1.61 ± 0.058,1.68 ± 0.11,2.04 ± 0.16,2.19 ± 0.46
UniProt Q86X83|Q86X83-2,1.01 ± 0.038,0.975 ± 0.011,0.963 ± 0.024,0.927 ± 0.022,0.956 ± 0.048,0.971 ± 0.021
UniProt Q16611|Q16611-2,1.01 ± 0.036,0.985 ± 0.023,1.02 ± 0.09,1.05 ± 0.045,0.997 ± 0.077,0.993 ± 0.087
UniProt Q7Z7K6|Q7Z7K6-3,1.08 ± 0.058,1.14 ± 0.19,1.33 ± 0.14,1.47 ± 0.24,1.56 ± 0.23,2.03 ± 0.28
ZNF579 (UniProt Q8NAF0),0.954 ± 0.03,1.06 ± 0.12,0.945 ± 0.016,0.936 ± 0.073,0.901 ± 0.045,0.887 ± 0.1
UniProt Q8IZ81|D6RBS5,1.01 ± 0.11,0.966 ± 0.089,0.958 ± 0.094,0.916 ± 0.12,0.967 ± 0.045,0.958 ± 0.057
UniProt Q8TCD5|J3KRC4,1 ± 0.021,1.02 ± 0.04,1.01 ± 0.057,0.942 ± 0.15,1.01 ± 0.11,0.954 ± 0.091
KIF18A (UniProt Q8NI77),1.09 ± 0.11,0.996 ± 0.2,1.09 ± 0.035,1.06 ± 0.013,1.09 ± 0.18,1.18 ± 0.16
UniProt Q5T280,1.03 ± 0.085,1.08 ± 0.077,1.23 ± 0.12,1.47 ± 0.17,1.52 ± 0.21,1.83 ± 0.22
UniProt Q8NG08|F5H1I4,1.05 ± 0.18,1.06 ± 0.12,1.09 ± 0.16,0.955 ± 0.13,0.984 ± 0.066,1.01 ± 0.1
SF3B3 (UniProt Q15393),1.12 ± 0.072,1.11 ± 0.052,1.15 ± 0.072,1.1 ± 0.032,1.188 ± 0.0092,1.19 ± 0.037
PCGF5 (UniProt Q86SE9),0.922 ± 0.16,1.01 ± 0.056,0.981 ± 0.15,0.987 ± 0.087,0.954 ± 0.11,1.07 ± 0.037
UniProt Q13057|Q13057-2,1.01 ± 0.061,1.02 ± 0.072,1.02 ± 0.086,0.962 ± 0.094,1.04 ± 0.095,1.02 ± 0.075
SNIP1 (UniProt Q8TAD8),1.18 ± 0.044,1.22 ± 0.055,1.44 ± 0.085,1.57 ± 0.098,1.67 ± 0.11,1.8 ± 0.1

Target,NP40-soluble protein abundance (concentration: 1mM),NP40-soluble protein abundance (concentration: 2mM),NP40-soluble protein abundance (concentration: 4mM),NP40-soluble protein abundance (concentration: 6mM),NP40-soluble protein abundance (concentration: 8mM),NP40-soluble protein abundance (concentration: 10mM)
MDC1 (UniProt Q14676),1.45 ± 0.11,1.57 ± 0.11,1.74 ± 0.13,1.89 ± 0.18,1.88 ± 0.13,1.99 ± 0.15
UniProt Q7Z2T5,1.09 ± 0.05,1.16 ± 0.051,1.27 ± 0.013,1.39 ± 0.023,1.55 ± 0.018,1.69 ± 0.051
UniProt Q14289|Q14289-2|H0YB74,1.03 ± 0.04,1.04 ± 0.042,1.02 ± 0.04,0.981 ± 0.06,1.01 ± 0.04,1 ± 0.064
UniProt Q8NB78,1.11 ± 0.064,1.09 ± 0.025,1.11 ± 0.08,0.998 ± 0.08,1.11 ± 0.035,1.09 ± 0.025
ZC3H12A (UniProt Q5D1E8),0.982 ± 0.088,1.05 ± 0.089,0.988 ± 0.11,1.02 ± 0.085,1.02 ± 0.084,0.943 ± 0.11
ZDHHC17 (UniProt Q8IUH5),1.08 ± 0.056,0.997 ± 0.021,1.11 ± 0.082,1.02 ± 0.058,1.09 ± 0.063,1.08 ± 0.033
UniProt Q6PK18|Q6PK18-2,1.06 ± 0.02,1.06 ± 0.061,0.955 ± 0.045,1.03 ± 0.074,1.09 ± 0.15,1.04 ± 0.024
UniProt Q6Y7W6|Q6Y7W6-4|Q6Y7W6-5,1.05 ± 0.076,1.08 ± 0.05,1.1 ± 0.051,1.18 ± 0.068,1.12 ± 0.029,1.16 ± 0.045
EFTUD2 (UniProt Q15029),1.12 ± 0.04,1.16 ± 0.047,1.21 ± 0.047,1.26 ± 0.075,1.41 ± 0.056,1.42 ± 0.12
PIGO (UniProt Q8TEQ8),0.991 ± 0.035,1 ± 0.062,0.996 ± 0.02,0.979 ± 0.073,0.983 ± 0.051,1.01 ± 0.039
RABEP1 (UniProt Q15276),0.942 ± 0.049,0.944 ± 0.032,0.928 ± 0.021,0.995 ± 0.054,0.895 ± 0.016,0.9135 ± 0.0042
UniProt Q13247|Q13247-3,1.84 ± 0.25,1.98 ± 0.19,2 ± 0.21,2.28 ± 0.23,2.17 ± 0.17,2.15 ± 0.25
ZCCHC7 (UniProt Q8N3Z6),1.02 ± 0.19,1.2 ± 0.026,1.34 ± 0.021,1.48 ± 0.018,1.51 ± 0.15,1.79 ± 0.044
UniProt Q13438|Q13438-7,0.953 ± 0.036,0.953 ± 0.049,0.94 ± 0.056,0.99 ± 0.069,0.939 ± 0.031,0.952 ± 0.045
BNIP1 (UniProt Q12981),0.986 ± 0.051,0.983 ± 0.05,0.98 ± 0.07,1 ± 0.012,0.971 ± 0.049,0.932 ± 0.053
UniProt Q8IWZ8,1.03 ± 0.036,1.05 ± 0.037,1.08 ± 0.034,1.11 ± 0.068,1.11 ± 0.051,1.09 ± 0.037
UniProt Q8N137|Q8N137-2|Q8N137-3|Q8N137-4|Q8N137-5,0.92 ± 0.024,1.032 ± 0.006,1.15 ± 0.056,0.983 ± 0.054,0.945 ± 0.026,0.947 ± 0.2
UniProt Q5T200|Q5T200-2,1.04 ± 0.057,1.1 ± 0.056,1.15 ± 0.077,1.22 ± 0.094,1.21 ± 0.086,1.29 ± 0.093
PDCD11 (UniProt Q14690),1.09 ± 0.092,1.14 ± 0.056,1.29 ± 0.062,1.5 ± 0.13,1.75 ± 0.073,2.06 ± 0.15
YRDC (UniProt Q86U90),0.928 ± 0.045,0.959 ± 0.05,0.93 ± 0.028,0.885 ± 0.043,0.896 ± 0.01,0.932 ± 0.017

Target,NP40-soluble protein abundance (concentration: 1mM),NP40-soluble protein abundance (concentration: 2mM),NP40-soluble protein abundance (concentration: 4mM),NP40-soluble protein abundance (concentration: 6mM),NP40-soluble protein abundance (concentration: 8mM),NP40-soluble protein abundance (concentration: 10mM)
THOC7 (UniProt Q6I9Y2),1.4 ± 0.11,1.5 ± 0.15,1.73 ± 0.19,1.95 ± 0.38,2.12 ± 0.2,2.03 ± 0.26
PRPF4B (UniProt Q13523),1.29 ± 0.015,1.329 ± 0.011,1.46 ± 0.018,1.6 ± 0.061,1.68 ± 0.041,1.8 ± 0.022
UniProt Q7Z5K2|Q7Z5K2-3,1.02 ± 0.011,0.995 ± 0.018,0.993 ± 0.011,1.01 ± 0.026,1.014 ± 0.0065,0.987 ± 0.029
UniProt Q86UT6|Q86UT6-2,1.03 ± 0.027,1.081 ± 0.0018,0.99 ± 0.06,1.01 ± 0.18,1.02 ± 0.14,1.03 ± 0.12
UniProt Q10567|Q10567-2|Q10567-3,0.9721 ± 0.0088,0.973 ± 0.015,0.922 ± 0.022,0.964 ± 0.013,0.951 ± 0.0014,0.934 ± 0.024
UniProt Q86Y56,0.992 ± 0.076,0.985 ± 0.067,0.954 ± 0.036,0.917 ± 0.082,0.937 ± 0.046,0.976 ± 0.052
Q5VVD7|Q8IWE5 (UniProt Q8IWE5),0.929 ± 0.047,0.998 ± 0.048,0.932 ± 0.04,0.953 ± 0.036,0.95 ± 0.04,0.955 ± 0.03
UniProt Q13761|Q13761-2,1.07 ± 0.2,1.18 ± 0.35,1.18 ± 0.3,1.19 ± 0.31,1.13 ± 0.23,1.18 ± 0.13
CEP135 (UniProt Q66GS9),0.983 ± 0.041,0.966 ± 0.026,0.964 ± 0.038,0.956 ± 0.036,0.972 ± 0.029,0.989 ± 0.047
UniProt Q16630|Q16630-2,2.36 ± 0.24,2.68 ± 0.27,2.89 ± 0.3,3.09 ± 0.32,3.03 ± 0.2,3.05 ± 0.28
GRAMD4 (UniProt Q6IC98),1.01 ± 0.02,0.998 ± 0.02,0.994 ± 0.035,1.02 ± 0.031,1.02 ± 0.025,1.01 ± 0.02
UniProt Q13137|Q13137-3|Q13137-4|Q13137-5|H0YBP4,0.962 ± 0.033,0.968 ± 0.032,0.9319 ± 0.0066,0.986 ± 0.03,0.941 ± 0.012,0.948 ± 0.026
UniProt Q12872|Q12872-2,1.24 ± 0.083,1.33 ± 0.049,1.5 ± 0.049,1.77 ± 0.068,1.77 ± 0.066,1.93 ± 0.075
NFX1 (UniProt Q12986),1.07 ± 0.08,1.21 ± 0.042,1.34 ± 0.041,1.46 ± 0.046,1.62 ± 0.031,1.66 ± 0.11
UniProt Q86W42|Q86W42-2,1.59 ± 0.18,1.69 ± 0.05,2 ± 0.087,2.16 ± 0.071,2.47 ± 0.094,2.55 ± 0.19
UniProt Q13409|Q13409-2|Q13409-3|Q13409-7|Q13409-5,0.957 ± 0.063,0.957 ± 0.037,0.953 ± 0.059,0.994 ± 0.18,0.975 ± 0.089,0.973 ± 0.074
UniProt Q86X95,0.964 ± 0.013,0.935 ± 0.061,0.9643 ± 0.008,0.949 ± 0.026,0.935 ± 0.0096,0.913 ± 0.02
UniProt Q14498|Q14498-2,1.59 ± 0.14,1.72 ± 0.12,1.84 ± 0.12,1.93 ± 0.13,1.98 ± 0.15,2.02 ± 0.2
UniProt Q8TDY2|Q8TDY2-2,1.04 ± 0.056,1.02 ± 0.044,1.03 ± 0.038,1.04 ± 0.042,1.01 ± 0.041,1.04 ± 0.038
UniProt Q4G0J3|Q4G0J3-3,1.17 ± 0.046,1.22 ± 0.047,1.36 ± 0.021,1.507 ± 0.0071,1.56 ± 0.049,1.71 ± 0.018
